Data on 40 compounds can be found in PubChem BioAssay.

SMILES strings stand for the structures. Activity calls are given as the source filed them. No rule for the calls is given here.

The target of the assay is Pantothenate synthetase (Mycobacterium tuberculosis (strain ATCC 25618 / H37Rv)) (UniProt P9WIL5). In words: Coupled enzyme confirmation of inhibitors against recombinant Mtb PanC (AID 375).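 Also: 0% = full reaction with vehicle and 100% = no enzyme background.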 To be noted: coupled enzyme assay; at 10 µM, active compounds read high.
Chain of Pantothenate synthetase (Mycobacterium tuberculosis (strain ATCC 25618 / H37Rv)) (P9WIL5 whole entry, looked up): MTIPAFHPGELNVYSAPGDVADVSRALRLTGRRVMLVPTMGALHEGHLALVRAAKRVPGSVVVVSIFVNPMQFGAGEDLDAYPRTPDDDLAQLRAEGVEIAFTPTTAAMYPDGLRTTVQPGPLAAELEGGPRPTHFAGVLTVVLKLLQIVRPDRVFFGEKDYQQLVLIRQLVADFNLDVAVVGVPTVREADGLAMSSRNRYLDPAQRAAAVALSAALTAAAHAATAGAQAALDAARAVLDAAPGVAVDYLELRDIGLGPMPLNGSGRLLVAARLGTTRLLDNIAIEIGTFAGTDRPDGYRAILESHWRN
`COCCn1c(SCC(=O)Nc2cccc(OC)c2)nnc1-c1ccccc1`: the inhibition was 4% (inactive).
As to `COc1ccc(Cn2c(N)c(C#N)c3nc4ccccc4nc32)cc1OC`, the inhibition is 1% (inactive).
The same measure for `COCCCNC(=O)Cn1cc2c(n1)CCC(C)C2` (stereo not given): 3% (inactive); for `CSc1cccc(NC(=O)C2CCN(S(C)(=O)=O)CC2)c1`: 0% (inactive); for `COCc1cc(C)nc(Nc2ccc(C)cc2C)c1C#N`: 0% (inactive).
`CC1CCCCC1NC(=O)CCCc1nc2ccccc2c(=O)[nH]1` (stereo not given): the inhibition is 0% (inactive).
In the case of `COc1ccc(-c2cc(C(=O)N3CCN(Cc4ccccc4)CC3)no2)cc1OC`, the inhibition was 3% (inactive).
Regarding `Cc1noc(C)c1S(=O)(=O)N1CCC(C(=O)Nc2ccccn2)CC1`, the inhibition is 4% (inactive).
Regarding `Cn1cc(C2NC(=O)c3c(sc4c3CCCC4)N2)c2ccccc21` (stereo not given), the inhibition was 0% (inactive).
For `COc1ccc(C(=O)N2CCN(c3nc4cc(C)ccc4cc3C#N)CC2)c(OC)c1`, the inhibition is 0% (inactive).
Regarding `c1ccc(-c2ccc(-c3ccccn3)nn2)nc1`, the inhibition was 8% (inactive).
Regarding `COc1ccc(NS(=O)(=O)c2ccc(N)cc2)nn1`, the inhibition was 1% (inactive).
In the case of `CCC(C(=O)OCCN(CC)CC)c1ccccc1` (stereo not given), the inhibition is 0% (inactive).
With `CC(C)C(=O)Nc1nnc(CCc2nnc(NC(=O)C(C)C)s2)s1`, the inhibition was 2% (inactive).
With `Clc1cccc(Nc2c3c(nc4ncnn24)CCC3)c1`, the inhibition was 0% (inactive).
The same measure for `CCOC(=O)c1[nH]c(C)c(C(=O)Nc2cc(OC)ccc2OC)c1C`: 0% (inactive); for `Cn1c(SCc2c(F)cccc2Cl)nnc1-c1cccs1`: 0% (inactive).
Turning to `Fc1ccc(Cn2nnc(-c3ccc(CN4CCOCC4)cc3)n2)cc1`, the inhibition was 0% (inactive).
With `O=C(Nc1ccc(N2C(=O)C3C4C=CC(C4)C3C2=O)cc1)Nc1cccnc1` (stereo not given), the inhibition was 0% (inactive).
As to `Cn1c(=O)c2c(nc(NCCCO)n2C/C=C/c2ccccc2)n(C)c1=O`, the inhibition is 4% (inactive).
On to `COc1ccccc1OCC(=O)Nc1cccc(-c2nc3ccccc3o2)c1`, for which the inhibition is 0% (inactive).
In the case of `Cc1sc2nc3n(c(=O)c2c1C)NC(=O)CC3` it was 0% (inactive); in that of `O=C(NC(C(=O)c1ccccc1)N1CCOCC1)c1cccs1` (stereo not given), 0% (inactive).
Turning to `CC(=O)OCC(=O)[C@H]1CC[C@H]2[C@@H]3CC=C4C[C@@H](O)CC[C@]4(C)[C@H]3CC[C@]12C`, the inhibition was 1% (inactive).
Regarding `CCOC(=O)CSc1nnc(Cn2c(=O)sc3ccccc32)n1C`, the inhibition is 0% (inactive).
Consider `Cc1nc2nc(-c3cccnc3)nn2c(C)c1Cl`, for which the inhibition is 0% (inactive).
As for `N#Cc1c(N2CCCC2)nc(N)c2c(N)nc(N3CCCC3)cc12`, the inhibition is 0% (inactive).
Consider `Cn1c(C(=O)NCCCN2CCN(c3ccc(F)cc3)CC2)cc2c(=O)n(C)c3ccccc3c21`, for which the inhibition was 0% (inactive).
The same measure for `Cc1ccc(Cl)cc1NC(=O)CSc1nnc(C)n1-c1ccccc1`: 0% (inactive); for `COc1ccccc1OCCOc1ccccc1/C=N/n1cnnc1`: 6% (inactive); for `O=C(CCN1C(=O)COc2ccccc21)NCCCN1CCN(c2ccccc2F)CC1`: 0% (inactive).
As for `CCCOc1cccc(NC(=O)c2c(-c3ccccc3)noc2C)c1`, the inhibition was 0% (inactive).
In the case of `O=C(Nc1ccncc1)c1cc2ccccc2o1` it was 3% (inactive); in that of `CCn1cc(C(=O)NCCN(C)CCc2ccccc2)c(=O)c2cc(S(=O)(=O)N(C)C)ccc21`, 4% (inactive).
In the case of `CCOc1cc(C2C(C#N)=C(N)OC(C)=C2C(C)=O)cc(Br)c1O` (stereo not given) it was 1% (inactive); in that of `Cc1ccc(C)c(N2CCN(Cc3nnnn3C3CCCCC3)CC2)c1`, 1% (inactive); in that of `CC1CCN(CCn2c(=S)[nH]c3ncccc3c2=O)CC1`, 0% (inactive).
As for `COc1cccc(C(=O)Nc2cnc(NC(=O)c3ccco3)cc2C)c1`, the inhibition was 9% (inactive).
In the case of `CCc1cc2c(=O)c(-c3cscn3)coc2cc1O` it was 0% (inactive); in that of `CCOC(=O)C1CCN(C(=O)Nc2ccc3nc(C)c(C)nc3c2)CC1`, 0% (inactive).

Broadly, the inhibition is how much of the control response was suppressed.
